The nature of test [1]: qHTS assay to identify small molecule antagonists of the progesterone receptor (PR) signaling pathway - cell viability counter screen (AID 1346798). Further: nearly all actives have a fitted effect of over 50% in size. Further: potency means the concentration at half of the fitted maximal effect. On activity change, negative = cytotoxicity: series mostly up to about 92 µM. A digest of the protocol:
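PR-UAS-bla HEK293T cells in medium with 2% charcoal-stripped FBS were treated with compounds plus R5020 for 16 hr at 37C. Cell viability was then read by CellTiter-Glo luminescence after 30 min at room temperature in the same wells.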
A general note: In qHTS, concentration-response curves come from the screen itself.

Test [2] can be described thus: qHTS assay to identify small molecule agonists of the progesterone receptor (PR) signaling pathway - cell viability counter screen (AID 1346799; calls by dose curve; further: nearly all actives have a fitted effect of over 45% in size; further: potency means the concentration at half of the fitted maximal effect). A digest of the protocol: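 PR-UAS-bla HEK293T cells, 3,000 per well in medium with 2% charcoal-stripped FBS, were preincubated 6 hr at 37C, then exposed to compounds for 16 hr; viability was read as CellTiter-Glo luminescence after 30 min at room temperature.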

Test [3] is described as follows: qHTS assay to identify small molecule antagonists of the TGF-beta/Smad signaling pathway - cell viability counter screen (AID 1346824). Further: nearly all actives have a fitted effect of over 50% in size. Further: potency means the concentration at half of the fitted maximal effect. A digest of the protocol: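 Cytotoxicity counter-screen run in the same wells as the beta-lactamase Smad reporter read: CellTiter-Glo luminescence after 30 min at room temperature. HEK 293T SBE-bla cells had 5 hr compound exposure at 37 C with TGF-beta1 (0.25 ng/mL stock).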

A short description of test [4]: qHTS assay to identify small molecule agonists of the TGF-beta/Smad signaling pathway - cell viability counter screen (AID 1346829). Further: nearly all actives have a fitted effect of over 45% in size. Further: potency means the concentration at half of the fitted maximal effect. On activity change, negative = cytotoxicity: top concentration of the series differs between compounds. Put shortly: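 Same-well cytotoxicity: CellTiter-Glo added after the 2 hr room-temperature beta-lactamase substrate step, luminescence measured 30 min later; cells had 5 hr of compound at 37 C.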
Test [5] in a line: qHTS assay to identify small molecule agonists of the TGF-beta/Smad signaling pathway (AID 1346859; active means well fitted activation curve with a large enough effect in the signal ratio in the repeat runs, not every such curve was filed as active; the % refers to the signal ratio; further: series mostly up to about 77 µM). A digest of the protocol:
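HEK 293T cells stably carrying a beta-lactamase reporter driven by the Smad binding element were seeded overnight, exposed to DMSO-dissolved compounds for 5 hr at 37 C, 5% CO2, then loaded with FRET substrate for 2 hr at room temperature.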

A short description of test [6]: Human pregnane X receptor (PXR) small molecule agonists, qHTS cell viability counter screen (AID 1346977). Further: nearly all actives have a fitted effect of over 50% in size. Further: potency means the concentration at half of the fitted maximal effect. A digest of the protocol: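 PXR-Luc HepG2 cells in medium with 5% charcoal-stripped FBS were pre-incubated 5hr, then exposed to compounds for 24hr at 37C. Viability was read in the same wells by CellTiter-Fluor fluorescence, reagent added after 23hr with a 1hr incubation.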

The nature of test [7]: Caspase-3/7 induction in HepG2 cells by small molecules, qHTS assay (AID 1346978). Further: nearly all actives have a fitted effect of over 15% in size. Further: potency means the concentration at half of the fitted maximal effect. Put shortly:
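Caspase-3/7 induction was measured by Caspase-Glo 3/7 luminescence (30 min, room temperature) after a 17 hr compound exposure of wild-type HepG2 cells seeded at 2,000 per well and pre-incubated 5 hr.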

A short description of test [8]: Caspase-3/7 induction in CHO-K1 cells by small molecules, qHTS cell viability counter screen (AID 1346979). Further: nearly all actives have a fitted effect of over 35% in size. Further: potency means the concentration at half of the fitted maximal effect. A digest of the protocol:
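Wild-type CHO-K1 cells were seeded at 1,500 per well, rested 5hr at 37 C, then exposed to compounds in DMSO. After 16hr, CellTiter-Fluor reagent was added and fluorescence read 1hr later as the viability measure.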

Test [9] concerns the target Thyrotropin-releasing hormone receptor (Homo sapiens) (UniProt P34981). Kind of test: qHTS assay to identify small molecule antagonists of the thyrotropin-releasing hormone receptor (TRHR) signaling pathway (AID 1346877; active means well fitted inhibition curve with a large enough effect in the repeat runs, not every such curve was filed as active; further: series mostly up to about 51 µM). A digest of the protocol:
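Intracellular calcium fluorescence, read kinetically every second over 3 min, reports TRH-evoked signalling in HEK293 cells carrying TRHR. Test compounds were added 5 min ahead of a 1 nM TRH challenge.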

Test [10] has the same target. Briefly: qHTS assay to identify small molecule agonists of the thyrotropin-releasing hormone receptor (TRHR) signaling pathway (AID 1346891; calls by dose curve; further: series mostly up to about 58 µM). Put shortly: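 TRHR-expressing HEK293 cells were plated 18 h at 37 °C/5% CO2, loaded with calcium dye 2 h at 37 °C, then given compound in DMSO; fluorescence was read kinetically for 3 min at 1 s intervals.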

The structures appear in SMILES notation. A number with no mark means an inactive call. Inconclusive results are not listed. The source made the active and inactive calls. Unless noted, the call rests on the fitted dose curve; in most records, active means well fitted curve in the direction sought with a large enough effect in the repeat runs; inconclusive means weak or mixed curves; inactive means no such curve, though single readings can be large; an effect the other way counts as inactive or inconclusive.
On the % scale 0 is the no-effect control and ±100 the full control effect.

Thyrotropin-releasing hormone receptor (Homo sapiens), sequence (P34981 whole entry, looked up): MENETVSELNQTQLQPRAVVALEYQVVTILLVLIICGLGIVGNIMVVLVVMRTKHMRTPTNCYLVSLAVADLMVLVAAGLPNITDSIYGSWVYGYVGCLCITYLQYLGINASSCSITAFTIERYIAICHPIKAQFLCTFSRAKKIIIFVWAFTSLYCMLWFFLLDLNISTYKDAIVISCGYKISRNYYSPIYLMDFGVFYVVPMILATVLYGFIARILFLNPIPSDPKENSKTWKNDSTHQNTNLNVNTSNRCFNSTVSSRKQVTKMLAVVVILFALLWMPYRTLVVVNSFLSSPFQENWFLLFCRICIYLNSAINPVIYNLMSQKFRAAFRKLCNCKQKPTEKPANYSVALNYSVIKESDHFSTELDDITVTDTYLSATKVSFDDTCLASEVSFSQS

Take `C=CC(C)(C)O`: the Potency result in test [1], in test [2], in test [3], in test [4], in [6] and in test [7] was “inactive” throughout. The Potency entry in test [8] is “inactive”. The call in test [5] was inactive.

For `C=COCCCC`, the Potency entry in test [1], in [2], in [3], in test [4], in test [6] and in test [7] was “inactive” each time. In addition, the Potency result in test [8] was “inactive”. Besides, the compound was called inactive in [5].

With `Nc1cccnc1N`, the Potency result in test [1], in [2], in test [3], in test [4], in test [6] and in [7] was “inactive” each time. For the same compound, in test [5], the call was inactive.

As to `Clc1cccc(Cl)n1`, the Potency result in test [1], in test [2], in test [3], in test [4], in [6] and in test [7] was “inactive” each time. For the same compound, the call in test [5] was inactive.

As to `Cc1ccc(N=Nc2c(O)ccc3ccccc23)c(C)c1`, the Potency result in [1], in test [2], in test [3], in test [4], in test [9] and in [7] was “inactive” each time. The compound was called inactive in [5]. The Potency in [8] is 7.5 µM (active).

Consider `NC(=O)c1ccccc1Cl`, for which the Potency entry in test [1], in test [2], in test [3], in test [4], in [6] and in [7] was “inactive” each time. The Potency entry in [8] is “inactive”. In test [5], the call was inactive.

`CCOC(=O)[C@H](C)O`: the Potency result in [1], in test [2], in [3], in test [4], in test [6] and in [7] was “inactive” in each case. Also, in test [8], the Potency result was “inactive”. In test [5], the call was inactive.

In the case of `CCCCC/C=C\C=C\C(=O)OCC`, the Potency result in test [1], in test [2], in [3], in test [4] and in test [9] was “inactive” each time. Besides, in test [5], the result was inactive. In addition, the Potency in test [8] is 63.7 µM (active).

With `[Cl][Sc]([Cl])[Cl]`, the Potency result in test [1], in [2], in test [3], in [4], in test [6] and in test [7] was “inactive” each time. Moreover, the Potency entry in test [8] is “inactive”. The result in test [5] was inactive.

For `Cc1ccc2sc3cccc(C)c3c2c1`, the Potency result in [1], in [2], in test [3], in test [4], in test [9] and in test [6] was “inactive” each time. For the same compound, the Potency result in test [7] and in test [8] was “inactive” throughout. In addition, the compound was classed as inactive in test [5].

Consider `CCCCCc1ccc(O)cc1`, for which the Potency result in test [1], in test [2], in test [3], in [4] and in test [6] was “inactive” in each case. For the same compound, in test [5], the result was inactive.

With `CC1CCC(C(C)(C)O)CC1` (centres undefined), the Potency entry in test [1], in [2], in [3], in test [4], in [9] and in [6] was “inactive” in each case. For the same compound, the Potency result in [7] and in [8] was “inactive” in each case. For the same compound, the compound was called inactive in [5].

In the case of `CCCCCN=C(N)N/N=C/c1c[nH]c2ccc(OC)cc12`, the Potency in [1] was 23.7 µM (active); in test [2] it was 16.8 µM (active); in [3] it was 26.8 µM (active); in test [4], 23.9 µM (active); in test [6], 18.8 µM (active); in test [7], 11.9 µM (active). In addition, the Potency in test [8] was 29.8 µM (active). The Potency result in test [9] and in test [10] was “inactive” throughout.

Consider `C1CCSC1`, for which the Potency result in [1], in test [2], in test [3], in [4], in [6] and in test [7] was “inactive” throughout. For the same compound, in [8], the Potency result was “inactive”. For the same compound, the compound was called inactive in test [5].

Consider `O=C(O)CN(CCCN(CC(=O)O)CC(=O)O)CC(=O)O`, for which the activity change, negative = cytotoxicity in [1] is -17.6% [at 18.9 µM]; in test [2], -13.8% [at 19 µM]; in test [4], -5.77% [at 15.8 µM]. For the same compound, in [3], the viability change, negative = cytotoxic was 5.13% [at 15.8 µM]. The activation in [5] is 0.66% [at 15.8 µM]. The activity, negative = inhibition in test [9] is -1.06% [at 10.5 µM]. The caspase activation in test [7] was 0.754% [at 19 µM]. Besides, in test [8], the Potency is 11.6 µM (active).

For the compound `Cc1cc(C)c(O)c(C(C)(C)C)c1`, the Potency entry in test [1], in test [2], in test [3], in test [4] and in test [6] was “inactive” in each case. Further, the compound was called inactive in [5].

On to `CC(C)C(=O)C(C)C`, for which the Potency entry in test [1], in test [2], in test [3], in test [4], in test [6] and in test [7] was “inactive” in each case. Moreover, in test [8], the Potency result is “inactive”. The compound was called inactive in [5].

Consider `c1ccc(-c2ccc(C(c3ccccc3)n3ccnc3)cc2)cc1` (centres undefined), for which the figures for the Potency in [1], in test [2] and in [8] were 9.44 µM (active), 16.8 µM (active) and 18.8 µM (active), respectively. Besides, the Potency entry in test [3], in test [4] and in test [7] was “inactive” in each case. The compound was called inactive in [5].
